Assay results taken from PubChem BioAssay.
Activity calls are given as the source filed them. Unless noted, no rule for the calls is given here.

Legend:
[1] = test system: Wnt5a (protein binding on small-molecule microarray); assay: Wnt5a binders on small-molecule microarray, primary screen, biophysical, 635/667 nm fluorescence (AID 1142); details: 635 nm fluorescence, higher = more signal;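 also: fluorescence read at 667 nm with signal to noise per printed feature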
[2] = cell viability in Huh7 cells, primary screen, cytotoxicity control for HCV replication inhibitor project, CellTiter-Glo luminescence, basal, 48 h (AID 1143); details: Huh7 HCV replicon, higher = more signal, called active from +8 up or from −8 down;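 also: Huh7 hepatoma cells carrying a hepatitis C replication reporter with no stimulus; test concentration not given here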
[3] = P. aeruginosa biofilm formation inhibitors, primary screen, PAO1 strain, BacTiter-Glo luminescence, LB-PBS (AID 1144); details: 12 h, higher = more signal
[4] = CREB reporter modulators without forskolin, primary screen, cell-based, PC12, CRE-LacZ reporter, unstimulated (AID 1145); details: no forskolin, luminescence, 4.5 h, higher = more signal, called active from +8 up or from −8 down
[5] = CREB reporter modulators under forskolin, primary screen, cell-based, PC12, CRE-LacZ reporter, forskolin-stimulated (AID 1146); details: luminescence, 4.5 h, higher = more signal, called active from +8 up or from −8 down;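 also: PC12 cells with 6xCRE LacZ reporter stimulated by forskolin 10 µM; beta-galactosidase reporter signal reflecting CREB driven transcription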
[6] = biological target: Streptavidin (Streptomyces avidinii) (UniProt P22629); assay: streptavidin binders on small-molecule microarray, primary screen, artefact control for SMM compound annotation, biophysical, 635/667 nm fluorescence (AID 1147); details: streptavidin binding, higher = more signal;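 also: signal reflects streptavidin binding to arrayed compounds as a control protein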
[7] = small-molecule binders of probe aInhba, primary screen, biochemical, small-molecule microarray, 635/667 nm fluorescence (AID 1148); details: higher = more signal;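 also: score merges 667nm spot fluorescence with signal-to-noise for antibody binding to printed compounds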
Torsin-1A (Homo sapiens) [8] = biological target: Torsin-1A (Homo sapiens) (UniProt O14656); assay: torsin A binders from cell lysate, primary screen, small-molecule microarray, wild-type, 635/667 nm (AID 1149); details: COS7 hTOR1A-WT lysate, 635 nm fluorescence, higher = more signal
Torsin-1A (Homo sapiens) [9] = biological target: Torsin-1A (Homo sapiens) (UniProt O14656); assay: small-molecule binders of mutant TOR1A in lysate, primary screen, cell lysate, small-molecule microarray, COS7 lysate, 635/667 nm fluorescence (AID 1150); details: COS7 hTOR1A mutant lysate, 635 nm fluorescence, higher = more signal;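 also: score pools 667 nm emission and signal to noise measuring lysate protein binding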
[10] = test system: Sonic hedgehog protein (Shh); assay: small-molecule binders of Shh protein, primary screen, biochemical, small-molecule microarray, 635/667 nm fluorescence (AID 1151); details: small-molecule microarray binding, 635 nm fluorescence; higher = more signal;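 also: Shh protein binding to compounds spotted on small-molecule microarray slides; score combines spot fluorescence intensity with signal-to-noise across triplicate slides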
[11] = E. coli DRC41 culture turbidity changes, primary screen, E. coli filamentation inducer project, strain DRC41, OD650, 48 h (AID 1152);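 also: E. coli MC1000 strain DRC41 lacking acrAB efflux pump and sulA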; details: E. coli DRC41 (acrAB sulA), higher = more signal, called active from +8 up or from −8 down
[12] = small-molecule binders of probe aLefty1, primary screen, biochemical, small-molecule microarray, 635/667 nm fluorescence (AID 1153); details: higher = more signal;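 also: score merges spot fluorescence with signal-to-noise ratio from the scanned slide images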
[13] = PSAC antagonists in infected red cells, primary screen, cell-based, P. falciparum Indochina, OD700, 1 h (AID 1154); details: P. falciparum Indochina infected RBC osmotic lysis, higher = more signal, called active from +8 up or from −8 down
[14] = PSAC antagonists in infected red cells, primary screen, cell-based, P. falciparum Indochina, OD700, 2 h (AID 1155);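 also: lysis reports solute entry through the parasite surface anion channel PSAC; channel blockers reduce lysis of infected cells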; details: P. falciparum Indochina infected erythrocytes, osmotic lysis OD700; higher = more signal, called active from +8 up or from −8 down
[15] = osmotic lysis modulators in infected erythrocytes, primary screen, PSAC antagonist project, cell-based, P. falciparum Indochina, OD700, 3 h (AID 1156); details: higher = more signal, called active from +8 up or from −8 down
[16] = PSAC antagonists in infected red cells, primary screen, cell-based, P. falciparum Indochina, OD700, 18 h (AID 1157); details: P. falciparum Indochina infected erythrocytes, osmotic lysis OD700, 18 h; higher = more signal, called active from +8 up or from −8 down
[17] = modulators of S6 phosphorylation in cells, primary screen, cell-based, A549, cytoblot, luminescence, serum-stimulated (AID 1158); details: A549 phospho-S6 cytoblot, 5 h, higher = more signal;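 also: serum-stimulated A549 lung adenocarcinoma cells; signal is phosphorylated S6 detected by cytoblot immunostaining with HRP secondary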
[18] = biological target: NADPH oxidase 2 (Homo sapiens) (UniProt P04839); assay: NOX2-dependent H2O2 signal modulators, primary screen, NOX inhibitor project, cell-based, HEK293-NOX2, PMA-stimulated, Amplex Red fluorescence (AID 1159); details: 45 min, higher = more signal, called active from +8 up or from −8 down; also: test concentration not given here
[19] = biological target: NADPH oxidase 4 (Homo sapiens) (UniProt Q9NPH5); assay: NOX4-dependent H2O2 signal modulators, primary screen, NOX inhibitor project, cell-based, HEK293-NOX4, tetracycline-induced, Amplex Red fluorescence (AID 1160); details: 45 min, higher = more signal, called active from +8 up or from −8 down
[20] = biological target: NADPH oxidase 5 (Homo sapiens) (UniProt Q96PH1); assay: NOX5-dependent H2O2 signal modulators, primary screen, NOX inhibitor project, cell-based, HEK293-NOX5, Amplex Red fluorescence (AID 1161); details: HEK293-NOX5, ionomycin, 45 min, higher = more signal
Sequence of NADPH oxidase 5 (Homo sapiens) (Q96PH1 whole entry, looked up): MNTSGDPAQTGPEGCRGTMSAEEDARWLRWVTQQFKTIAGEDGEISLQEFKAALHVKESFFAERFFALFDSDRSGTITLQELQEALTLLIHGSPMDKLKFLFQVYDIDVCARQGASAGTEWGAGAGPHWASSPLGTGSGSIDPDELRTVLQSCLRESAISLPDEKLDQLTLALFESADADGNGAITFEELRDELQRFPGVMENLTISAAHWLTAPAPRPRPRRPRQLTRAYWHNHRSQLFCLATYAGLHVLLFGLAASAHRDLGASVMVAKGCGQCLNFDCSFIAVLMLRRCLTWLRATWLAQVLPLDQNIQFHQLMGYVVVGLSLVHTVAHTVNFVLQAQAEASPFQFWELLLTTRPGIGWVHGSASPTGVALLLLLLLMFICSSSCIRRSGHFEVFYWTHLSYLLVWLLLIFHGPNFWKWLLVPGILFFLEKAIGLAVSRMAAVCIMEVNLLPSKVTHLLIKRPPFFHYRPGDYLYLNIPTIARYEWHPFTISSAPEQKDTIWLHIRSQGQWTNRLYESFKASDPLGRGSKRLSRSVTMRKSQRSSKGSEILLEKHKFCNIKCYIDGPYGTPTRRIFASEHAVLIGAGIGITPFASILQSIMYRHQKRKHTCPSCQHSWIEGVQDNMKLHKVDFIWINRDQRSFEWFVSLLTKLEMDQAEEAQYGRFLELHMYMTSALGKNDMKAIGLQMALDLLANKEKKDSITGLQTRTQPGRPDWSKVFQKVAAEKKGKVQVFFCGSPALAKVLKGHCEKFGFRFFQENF

Sequence of Streptavidin (Streptomyces avidinii) (P22629 whole entry, looked up): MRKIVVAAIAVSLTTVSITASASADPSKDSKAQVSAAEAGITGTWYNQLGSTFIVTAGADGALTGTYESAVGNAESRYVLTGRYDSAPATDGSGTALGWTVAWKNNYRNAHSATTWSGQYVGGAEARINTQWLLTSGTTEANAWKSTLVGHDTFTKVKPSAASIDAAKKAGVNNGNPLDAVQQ
Sequence of Torsin-1A (Homo sapiens) (O14656 whole entry, looked up): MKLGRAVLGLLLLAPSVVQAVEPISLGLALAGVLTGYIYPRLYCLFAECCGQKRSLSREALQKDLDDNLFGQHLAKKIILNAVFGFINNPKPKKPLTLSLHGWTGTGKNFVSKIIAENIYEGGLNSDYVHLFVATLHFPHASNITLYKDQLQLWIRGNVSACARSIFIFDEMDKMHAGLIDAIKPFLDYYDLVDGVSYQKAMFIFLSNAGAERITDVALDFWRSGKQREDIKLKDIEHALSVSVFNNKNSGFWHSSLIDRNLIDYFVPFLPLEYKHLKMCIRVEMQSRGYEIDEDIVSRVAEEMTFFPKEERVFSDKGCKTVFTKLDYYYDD
Sequence of NADPH oxidase 2 (Homo sapiens) (P04839 whole entry, looked up): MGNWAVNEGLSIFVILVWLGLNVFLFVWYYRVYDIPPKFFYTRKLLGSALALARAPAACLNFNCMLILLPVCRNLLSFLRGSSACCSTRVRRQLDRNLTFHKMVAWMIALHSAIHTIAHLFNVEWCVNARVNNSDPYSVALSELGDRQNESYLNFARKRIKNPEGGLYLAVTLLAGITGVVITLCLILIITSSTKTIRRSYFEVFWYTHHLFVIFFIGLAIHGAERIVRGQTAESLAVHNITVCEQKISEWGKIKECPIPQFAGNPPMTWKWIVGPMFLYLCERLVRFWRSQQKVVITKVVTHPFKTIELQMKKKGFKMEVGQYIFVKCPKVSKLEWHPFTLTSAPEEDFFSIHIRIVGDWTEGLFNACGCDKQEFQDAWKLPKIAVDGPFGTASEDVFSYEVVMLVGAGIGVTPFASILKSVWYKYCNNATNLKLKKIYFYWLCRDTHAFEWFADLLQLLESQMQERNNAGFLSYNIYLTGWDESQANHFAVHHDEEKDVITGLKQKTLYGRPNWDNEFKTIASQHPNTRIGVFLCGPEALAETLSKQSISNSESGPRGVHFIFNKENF
Sequence of NADPH oxidase 4 (Homo sapiens) (Q9NPH5 whole entry, looked up): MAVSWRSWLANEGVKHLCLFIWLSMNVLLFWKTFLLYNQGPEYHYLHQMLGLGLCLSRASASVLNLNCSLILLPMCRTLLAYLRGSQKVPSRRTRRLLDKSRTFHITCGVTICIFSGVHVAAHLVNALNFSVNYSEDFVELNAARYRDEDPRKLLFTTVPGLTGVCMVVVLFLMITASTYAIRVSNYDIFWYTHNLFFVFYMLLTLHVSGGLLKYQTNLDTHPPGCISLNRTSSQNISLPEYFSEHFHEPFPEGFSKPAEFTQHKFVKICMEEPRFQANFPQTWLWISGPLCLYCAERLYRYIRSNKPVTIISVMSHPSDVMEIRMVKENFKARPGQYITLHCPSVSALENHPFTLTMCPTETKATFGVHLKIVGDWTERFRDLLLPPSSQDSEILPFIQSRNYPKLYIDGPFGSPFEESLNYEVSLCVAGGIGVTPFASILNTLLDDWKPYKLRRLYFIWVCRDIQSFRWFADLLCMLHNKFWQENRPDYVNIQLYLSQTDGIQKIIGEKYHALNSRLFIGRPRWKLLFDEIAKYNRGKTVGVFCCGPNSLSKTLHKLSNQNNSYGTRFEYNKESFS

SMILES: C[C@]1(C(=O)O)c2ccccc2C(=O)N(Cc2cc(F)cc(C(F)(F)F)c2)[C@H]1c1ccc(CO)cc1
- composite z-score [1]: -0.0056
- z-score [2]: -2.56 (inactive)
- z-score [3]: -2.17 (inactive)
- z-score [4]: -0.502 (inactive)
- z-score [5]: -0.172 (inactive)
- composite z-score [6]: 0.0949
- composite z-score [7]: -0.152
- composite z-score (Torsin-1A (Homo sapiens) [8]): -0.0875
- composite z-score (Torsin-1A (Homo sapiens) [9]): 0.154
- composite z-score [10]: 0.505
- z-score [11]: -0.169 (inactive)
- composite z-score [12]: -0.261
- z-score [13]: 2.63 (inactive)
- z-score [14]: -0.0481 (inactive)
- z-score [15]: -0.992 (inactive)
- z-score [16]: -0.927 (inactive)
- z-score [17]: 1.27
- z-score [18]: 0.477 (inactive)
- z-score [19]: -1.43 (inactive)
- z-score [20]: -2.26

SMILES: Cc1ccc(N2C(=O)c3ccccc3[C@](C)(C(=O)NCCCN(C)C)[C@@H]2c2ccc(CO)cc2)nc1
- composite z-score [1]: -0.169
- z-score [2]: 0.368 (inactive)
- z-score [3]: 0.414 (inactive)
- z-score [4]: 0.0279 (inactive)
- z-score [5]: 0.64 (inactive)
- composite z-score [6]: -0.0986
- composite z-score [7]: -0.0983
- composite z-score (Torsin-1A (Homo sapiens) [8]): -1.38
- composite z-score (Torsin-1A (Homo sapiens) [9]): -1.27
- composite z-score [10]: -1.01
- z-score [11]: -0.666 (inactive)
- composite z-score [12]: -0.0058
- z-score [13]: 1.23 (inactive)
- z-score [14]: 0.0681 (inactive)
- z-score [15]: 0.386 (inactive)
- z-score [16]: -0.135 (inactive)
- z-score [17]: -0.0873
- z-score [18]: 0.627 (inactive)
- z-score [19]: 0.631 (inactive)
- z-score [20]: 0.199

SMILES: O=C(N1CCOCC1)[C@@]1(Cc2ccccc2)COC(c2ccc(OCCCO)cc2)=N1
- composite z-score [1]: 0.242
- z-score [2]: -5.19 (inactive)
- z-score [3]: -0.446 (inactive)
- z-score [4]: 0.484 (inactive)
- z-score [5]: -2.35 (inactive)
- composite z-score [6]: 0.647
- composite z-score [7]: 0.0422
- composite z-score (Torsin-1A (Homo sapiens) [8]): 0.315
- composite z-score (Torsin-1A (Homo sapiens) [9]): 1.02
- composite z-score [10]: -1.05
- z-score [11]: 2.51 (inactive)
- composite z-score [12]: -0.132
- z-score [13]: 12 (active)
- z-score [14]: 0.653 (inactive)
- z-score [15]: 0.929 (inactive)
- z-score [16]: -0.269 (inactive)
- z-score [17]: 1.66
- z-score [18]: -2.33 (inactive)
- z-score [19]: 0.642 (inactive)
- z-score [20]: -1.51

SMILES: COCCOC(=O)N1C(=O)[C@@]2(c3cc(C#CCC(C(=O)OC)C(=O)OC)ccc31)[C@H](C(=O)Nc1nc3ccccc3s1)[C@H]1C(=O)O[C@H](c3ccccc3)[C@H](c3ccccc3)N1[C@@H]2c1ccc(OCCO)cc1
- composite z-score [1]: 0.555
- z-score [2]: -0.835 (inactive)
- z-score [3]: -0.00208 (inactive)
- z-score [4]: 1.71 (inactive)
- z-score [5]: 0.323 (inactive)
- composite z-score [6]: 0.532
- composite z-score [7]: 0.79
- composite z-score (Torsin-1A (Homo sapiens) [8]): 1.07
- composite z-score (Torsin-1A (Homo sapiens) [9]): 0.596
- composite z-score [10]: 2.23
- z-score [11]: 0.836 (inactive)
- composite z-score [12]: 0.529
- z-score [13]: 5.5 (inactive)
- z-score [14]: 1.77 (inactive)
- z-score [15]: 0.832 (inactive)
- z-score [16]: 1.39 (inactive)
- z-score [17]: -0.265
- z-score [18]: 1.75 (inactive)
- z-score [19]: 1.03 (inactive)
- z-score [20]: 1.33

SMILES: C=C(COC)C(=O)CC[C@@H](OC(=O)c1ccccc1-c1ccccc1C(=O)O)c1ccc(OCCO)cc1
- composite z-score [1]: 0.238
- z-score [2]: -0.043 (inactive)
- z-score [3]: -0.147 (inactive)
- z-score [4]: 0.727 (inactive)
- z-score [5]: 1.36 (inactive)
- composite z-score [6]: -0.986
- composite z-score [7]: 0.0018
- composite z-score (Torsin-1A (Homo sapiens) [8]): -0.0281
- composite z-score (Torsin-1A (Homo sapiens) [9]): 1.15
- composite z-score [10]: 1.86
- z-score [11]: -0.172 (inactive)
- composite z-score [12]: 0.712
- z-score [13]: 10.8 (active)
- z-score [14]: 0.971 (inactive)
- z-score [15]: 0.489 (inactive)
- z-score [16]: 0.381 (inactive)
- z-score [17]: -0.528
- z-score [18]: 0.849 (inactive)
- z-score [19]: -0.245 (inactive)
- z-score [20]: -1.32

SMILES: CCN(CC)c1ccc(N2CC=CC34O[C@@H]5C=CCCOC(=O)C5[C@H]3C(=O)N(C(C)CO)[C@@H]4C2=O)cc1 (stereo not given in full)
- composite z-score [1]: -0.188
- z-score [2]: 0.0396 (inactive)
- z-score [3]: 1.25 (inactive)
- z-score [4]: 1.01 (inactive)
- z-score [5]: -0.0386 (inactive)
- composite z-score [6]: -0.638
- composite z-score [7]: 0.166
- composite z-score (Torsin-1A (Homo sapiens) [8]): 0.0632
- composite z-score (Torsin-1A (Homo sapiens) [9]): -0.194
- composite z-score [10]: 1.53
- z-score [11]: -0.627 (inactive)
- composite z-score [12]: 0.138
- z-score [13]: 3.66 (inactive)
- z-score [14]: 0.493 (inactive)
- z-score [15]: 0.988 (inactive)
- z-score [16]: 0.353 (inactive)
- z-score [17]: -0.465
- z-score [18]: -0.748 (inactive)
- z-score [19]: 0.447 (inactive)
- z-score [20]: 0.772

SMILES: C=CCN1C(=O)[C@@]2(O[C@@H](CCn3cc([C@H](O)c4ccccc4)nn3)[C@H]([Si](C)(C)c3ccc(OC)cc3)[C@H]2C)c2cc(N3C(=O)c4cccc5cccc3c45)ccc21
- composite z-score [1]: -0.654
- z-score [2]: -3.71 (inactive)
- z-score [3]: -0.119 (inactive)
- z-score [4]: 9.39 (active)
- z-score [5]: -0.592 (inactive)
- composite z-score [6]: -0.253
- composite z-score [7]: -0.128
- composite z-score (Torsin-1A (Homo sapiens) [8]): -0.488
- composite z-score (Torsin-1A (Homo sapiens) [9]): -0.462
- composite z-score [10]: -0.339
- z-score [11]: -0.851 (inactive)
- composite z-score [12]: -0.101
- z-score [13]: 4.77 (inactive)
- z-score [14]: 1.81 (inactive)
- z-score [15]: 0.519 (inactive)
- z-score [16]: 1.31 (inactive)
- z-score [17]: 0.075
- z-score [18]: 0.962 (inactive)
- z-score [19]: 1.57 (inactive)
- z-score [20]: 2.52

SMILES: CCCC[C@H]1C[C@@H]1[C@@H]1N(C(C)=O)[C@H](c2cccc(OC)c2)CC12CC2
- composite z-score [1]: -0.0718
- z-score [2]: -0.338 (inactive)
- z-score [3]: 0.824 (inactive)
- z-score [4]: 0.583 (inactive)
- z-score [5]: -0.0157 (inactive)
- composite z-score [6]: 0.361
- composite z-score [7]: 0.0111
- composite z-score (Torsin-1A (Homo sapiens) [8]): -0.53
- composite z-score (Torsin-1A (Homo sapiens) [9]): 0.0852
- composite z-score [10]: -0.784
- z-score [11]: -1.17 (inactive)
- composite z-score [12]: 0.416
- z-score [13]: 3.6 (inactive)
- z-score [14]: 0.984 (inactive)
- z-score [15]: 1.1 (inactive)
- z-score [16]: 0.692 (inactive)
- z-score [17]: -0.168
- z-score [18]: -0.927 (inactive)
- z-score [19]: 0.998 (inactive)
- z-score [20]: -2.9
